{
  "source": "the supplement of paper PMC7366291",
  "note": "Counter-ions that a name gives are not always drawn. ± gives the standard deviation of the averaged measurements.",
  "data": [
    {"test_system": "Danio rerio Tg(wt1b:EGFP) embryo, pronephros", "test": "fraction of imaged embryos annotated as normal kidney; higher = less nephrotoxic; extreme values may be limits of the assay", "settings": "25 µM; exposure: 24-48 hpf", "summary_of_the_method": "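Dechorionated Tg(wt1b:EGFP) zebrafish embryos were incubated with 25 μM compound in 0.5% DMSO, 5 mM HEPES-buffered E3 and 0.003% PTU from 24 to 48 hpf at 28.5°C. Pronephroi were then imaged by widefield fluorescence, and the fraction of embryos per treatment assigned by hand to the normal-kidney category is given.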", "values": [
      {"smiles": "O=C1c2c(O)cccc2Cc2cccc(O)c21", "note": "[Anthralin]", "fraction of imaged embryos annotated as normal kidney": 0.909},
      {"smiles": "O=C1OC(CN2CCOCC2)CN1/N=C/c1ccc([N+](=O)[O-])o1", "note": "(centres undefined) [Furaltadone hydrochloride]", "fraction of imaged embryos annotated as normal kidney": 0.75},
      {"smiles": "COc1ccccc1O", "note": "[Guaiacol]", "fraction of imaged embryos annotated as normal kidney": 0.917},
      {"smiles": "Clc1ccc(COC(Cn2ccnc2)c2ccc(Cl)cc2Cl)cc1", "note": "(centres undefined) [Econazole nitrate]", "fraction of imaged embryos annotated as normal kidney": 0.417}
    ]},
    {"test_system": "Danio rerio Tg(wt1b:EGFP) embryo, pronephros", "test": "pronephric angle neck segment to proximal convoluted tubule (mean of left and right), fold change vs DMSO control; higher = larger pronephric angle", "settings": "25 µM; exposure: 24-48 hpf", "summary_of_the_method": "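Using a Fiji macro, distances and angles were calculated from 16 reference points set by hand on maximum projections of pronephroi imaged dorsally (470 nm, 10 z-slices) in agarose-filled 96-well plates. The dechorionated Tg(wt1b:EGFP) zebrafish embryos had received 25 μM compound in 0.5% DMSO in HEPES-buffered E3 with 0.003% PTU from 24 to 48 hpf at 28.5°C. Values more than 2 SD from a feature's mean were excluded. Each feature appears as a fold change over the mean of DMSO-treated embryos from the same day.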", "values": [
      {"smiles": "Cc1onc(-c2ccccc2)c1C(=O)N[C@@H]1C(=O)N2[C@@H]1SC(C)(C)[C@@H]2C(=O)O", "note": "[Oxacillin sodium]", "pronephric angle neck segment": "0.9685 ± 0.0044"},
      {"smiles": "Cc1ccccc1C(OCCN(C)C)c1ccccc1", "note": "(centres undefined) [Orphenadrine hydrochloride]", "pronephric angle neck segment": "1 ± 0.015"},
      {"smiles": "CN[C@@H]1[C@@H](O)[C@@H](O[C@@H]2[C@@H](O)[C@H](O[C@H]3OC(CN)=CC[C@H]3N)[C@@H](N)C[C@H]2N)OC[C@]1(C)O", "note": "[Sisomicin sulfate]", "pronephric angle neck segment": "1.11 ± 0.029"},
      {"smiles": "O=C(CCCN1CCC(O)(c2ccc(Br)cc2)CC1)c1ccc(F)cc1", "note": "[Bromperidol]", "pronephric angle neck segment": "0.974 ± 0.038"},
      {"smiles": "CCCCC1(COC(=O)CCC(=O)O)C(=O)N(c2ccccc2)N(c2ccccc2)C1=O", "note": "[Suxibuzone]", "pronephric angle neck segment": "0.992 ± 0.016"},
      {"smiles": "Cc1ccsc1/C=C/C1=NCCCN1C", "note": "[Morantel tartrate]", "pronephric angle neck segment": "1.01 ± 0.019"},
      {"smiles": "CN1CCN(c2c(F)cc3c(=O)c(C(=O)O)cn4c3c2SCC4)CC1", "note": "[Rufloxacin]", "pronephric angle neck segment": "0.986 ± 0.027"},
      {"smiles": "Cc1c(NC(=O)c2cccnc2)c(=O)n(-c2ccccc2)n1C", "note": "[Nifenazone]", "pronephric angle neck segment": "1 ± 0.023"},
      {"smiles": "COC(=O)N/N=C/c1c[n+]([O-])c2ccccc2[n+]1[O-]", "note": "[Carbadox]", "pronephric angle neck segment": "1.13 ± 0.11"},
      {"smiles": "Cc1cc(O)c(C(=O)N[C@@H](C(=O)N[C@@H]2C(=O)N3C(C(=O)O)=C(CSc4nnnn4C)CS[C@H]23)c2ccc(O)cc2)cn1", "note": "[Cefpiramide]", "pronephric angle neck segment": "0.9442 ± 0.0043"},
      {"smiles": "CNCCC=C1c2ccccc2CCc2ccccc21", "note": "[Nortriptyline hydrochloride]", "pronephric angle neck segment": "1.03 ± 0.011"},
      {"smiles": "NC(=O)OCC(O)COc1ccc(Cl)cc1", "note": "(centres undefined) [Chlorphensin carbamate]", "pronephric angle neck segment": "1.12 ± 0.099"},
      {"smiles": "NS(=O)(=O)c1cc2c(cc1C(F)(F)F)NC(Cc1ccccc1)NS2(=O)=O", "note": "(centres undefined) [Bendroflumethiazide]", "pronephric angle neck segment": "1.09 ± 0.083"},
      {"smiles": "Cc1ncc([N+](=O)[O-])n1CCO", "note": "[Metronidazole]", "pronephric angle neck segment": "0.884 ± 0.061"},
      {"smiles": "CCOC(=O)C1=C(C)NC(C)=C(C(=O)OCC)C1c1ccccc1/C=C/C(=O)OC(C)(C)C", "note": "[Lacidipine]", "pronephric angle neck segment": "1.11 ± 0.073"},
      {"smiles": "CC(=O)OCC(=O)[C@@]12OC(C)(C)O[C@@H]1C[C@H]1[C@@H]3C[C@H](F)C4=CC(=O)C=C[C@]4(C)[C@@]3(F)[C@@H](O)C[C@@]12C", "note": "[Fluocinonide]", "pronephric angle neck segment": "1.05 ± 0.067"},
      {"smiles": "CC(=O)N(CC(O)CO)c1c(I)c(C(=O)NCC(O)CO)c(I)c(C(=O)NCC(O)CO)c1I", "note": "(centres undefined) [Iohexol]", "pronephric angle neck segment": "0.962 ± 0.069"},
      {"smiles": "COc1c2occc2c(OC)c2c(=O)cc(C)oc12", "note": "[Khellin]", "pronephric angle neck segment": "1.03 ± 0.0013"},
      {"smiles": "CN1[C@@H]2CC[C@H]1C[C@@H](OC(=O)C(O)c1ccccc1)C2", "note": "(mixture of isomers) [Homatropine hydrobromide (R,S)]", "pronephric angle neck segment": "0.9643 ± 0.0018"},
      {"smiles": "O=C1C(O)=C([C@H]2CC[C@H](c3ccc(Cl)cc3)CC2)C(=O)c2ccccc21", "note": "[Atovaquone]", "pronephric angle neck segment": "0.959 ± 0.017"},
      {"smiles": "Cn1c(=O)c2c(ncn2CCO)n(C)c1=O", "note": "[Etofylline]", "pronephric angle neck segment": "0.9776 ± 0.00038"},
      {"smiles": "CCN1CCCC1CNC(=O)c1cc(S(N)(=O)=O)ccc1OC", "note": "(centres undefined) [Sulpiride]", "pronephric angle neck segment": "0.983 ± 0.032"},
      {"smiles": "CC[C@]12CCCN3CCc4c(n(c5ccccc45)[C@@](O)(C(=O)OC)C1)[C@@H]32", "note": "[Vincamine]", "pronephric angle neck segment": "1.05 ± 0.057"},
      {"smiles": "CCOc1cc(CC(=O)N[C@@H](CC(C)C)c2ccccc2N2CCCCC2)ccc1C(=O)O", "note": "[Repaglinide]", "pronephric angle neck segment": "1.06 ± 0.036"},
      {"smiles": "CN(C)CCc1c[nH]c2ccc(C[C@H]3COC(=O)N3)cc12", "note": "[Zolmitriptan]", "pronephric angle neck segment": "1.03 ± 0.019"},
      {"smiles": "CC(=O)Nc1ccc(OCC(O)CNC(C)C)cc1", "note": "(centres undefined) [Practolol]", "pronephric angle neck segment": "1.02 ± 0.051"},
      {"smiles": "Cc1ncc([N+](=O)[O-])n1CC(C)O", "note": "(centres undefined) [Secnidazole]", "pronephric angle neck segment": "0.9777 ± 0.0024"},
      {"smiles": "O=C(COc1ccc(Cl)cc1)N1CCN(Cc2ccc3c(c2)OCO3)CC1", "note": "[Fipexide hydrochloride]", "pronephric angle neck segment": "1.24 ± 0.11"},
      {"smiles": "N=C(N)N/N=C/c1c(Cl)cccc1Cl", "note": "[Guanabenz acetate]", "pronephric angle neck segment": "0.9461 ± 0.00069"},
      {"smiles": "NS(=O)(=O)Cc1noc2ccccc12", "note": "[Zonisamide]", "pronephric angle neck segment": "1.02 ± 0.017"},
      {"smiles": "CCC(=O)O[C@@H](O[P@](=O)(CCCCc1ccccc1)CC(=O)N1C[C@H](C2CCCCC2)C[C@H]1C(=O)O)C(C)C", "note": "[Fosinopril]", "pronephric angle neck segment": "1.03 ± 0.013"},
      {"smiles": "Nc1ncnc2c1ncn2[C@@H]1O[C@H](CO)[C@@H](O)[C@@H]1O", "note": "[Vidarabine]", "pronephric angle neck segment": "1.03 ± 0.074"},
      {"smiles": "Cn1c(=O)c2[nH]cnc2n(C)c1=O", "note": "[Aminophylline]", "pronephric angle neck segment": "0.871 ± 0.011"},
      {"smiles": "Cc1nnc(NS(=O)(=O)c2ccc(N)cc2)s1", "note": "[Sulfamethizole]", "pronephric angle neck segment": "1.06 ± 0.028"},
      {"smiles": "CN(C)CCC=C1c2ccccc2COc2ccccc21", "note": "[Doxepin hydrochloride]", "pronephric angle neck segment": "1.01 ± 0.076"},
      {"smiles": "CN(C)[C@@H]1C(O)=C(C(N)=O)C(=O)[C@@]2(O)C(O)=C3C(=O)c4c(O)cccc4[C@@](C)(O)[C@H]3C[C@@H]12", "note": "[Tetracycline hydrochloride]", "pronephric angle neck segment": "0.9721 ± 0.0096"},
      {"smiles": "O=C1c2c(O)cccc2Cc2cccc(O)c21", "note": "[Anthralin]", "pronephric angle neck segment": "1.06 ± 0.014"},
      {"smiles": "O=C1OC(CN2CCOCC2)CN1/N=C/c1ccc([N+](=O)[O-])o1", "note": "(centres undefined) [Furaltadone hydrochloride]", "pronephric angle neck segment": "0.995 ± 0.015"},
      {"smiles": "COc1ccccc1O", "note": "[Guaiacol]", "pronephric angle neck segment": "1.02 ± 0.035"},
      {"smiles": "Clc1ccc(COC(Cn2ccnc2)c2ccc(Cl)cc2Cl)cc1", "note": "(centres undefined) [Econazole nitrate]", "pronephric angle neck segment": "1.2 ± 0.0047"}
    ]}
  ]
}
